Results as given in PubChem BioAssay (Tox21).
Inconclusive results are not listed. Active and inactive are the calls of the source. Unless noted, the call rests on the fitted dose curve; in most records, active means well fitted curve in the direction sought with a large enough effect in the repeat runs; inconclusive means weak or mixed curves; inactive means no such curve, though single readings can be large; an effect the other way counts as inactive or inconclusive.

Legend:
[1] = biological target: Progesterone receptor (Homo sapiens) (UniProt P06401); assay: qHTS assay to identify small molecule antagonists of the progesterone receptor (PR) signaling pathway (AID 1346795; active means well fitted inhibition curve with a large enough effect in the signal ratio in the repeat runs, not every such curve was filed as active; the % refers to the signal ratio; further: potency means the concentration at half of the fitted maximal effect)
Chain of Progesterone receptor (Homo sapiens) (P06401 whole entry, looked up): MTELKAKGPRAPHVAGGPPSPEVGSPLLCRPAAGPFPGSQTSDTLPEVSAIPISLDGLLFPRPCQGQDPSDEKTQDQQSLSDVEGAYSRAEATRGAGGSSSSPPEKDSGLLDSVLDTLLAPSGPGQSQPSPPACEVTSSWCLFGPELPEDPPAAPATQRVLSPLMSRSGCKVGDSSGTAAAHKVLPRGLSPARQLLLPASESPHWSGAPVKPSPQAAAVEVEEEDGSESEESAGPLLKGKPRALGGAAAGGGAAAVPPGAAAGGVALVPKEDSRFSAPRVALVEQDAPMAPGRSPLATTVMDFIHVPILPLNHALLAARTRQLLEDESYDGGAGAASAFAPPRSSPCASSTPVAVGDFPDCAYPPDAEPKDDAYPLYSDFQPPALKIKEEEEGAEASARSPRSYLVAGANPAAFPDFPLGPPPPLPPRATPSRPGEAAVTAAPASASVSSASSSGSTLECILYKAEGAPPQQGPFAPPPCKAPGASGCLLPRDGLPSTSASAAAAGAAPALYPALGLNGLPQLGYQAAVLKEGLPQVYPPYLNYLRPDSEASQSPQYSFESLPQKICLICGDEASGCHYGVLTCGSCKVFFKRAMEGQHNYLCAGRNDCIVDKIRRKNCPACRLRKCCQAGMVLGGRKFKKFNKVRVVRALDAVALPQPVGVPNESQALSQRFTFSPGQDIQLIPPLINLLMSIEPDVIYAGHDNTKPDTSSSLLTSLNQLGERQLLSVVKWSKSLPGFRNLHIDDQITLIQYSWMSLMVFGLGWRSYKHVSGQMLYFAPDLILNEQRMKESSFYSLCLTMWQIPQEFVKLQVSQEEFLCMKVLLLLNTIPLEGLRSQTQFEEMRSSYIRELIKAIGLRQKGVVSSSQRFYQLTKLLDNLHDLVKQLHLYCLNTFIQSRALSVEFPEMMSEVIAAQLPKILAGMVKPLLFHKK
Procedure, shortened: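 Antagonist mode with agonist R5020 at 1 nM final and 16 hr incubation at 37C. Reporter was beta-lactamase driven by UAS in HEK293T (PR-UAS-bla), 2% charcoal-stripped serum; signal from LiveBLAzer FRET substrate, 2 hr at room temperature.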

[2] = qHTS assay to identify small molecule agonists of the progesterone receptor (PR) signaling pathway - cell viability counter screen (AID 1346799; calls by dose curve; further: nearly all actives have a fitted effect of over 45% in size)
Procedure, shortened: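 Cytotoxicity measured by CellTiter-Glo luminescence (30 min, RT) in the same wells as the PR beta-lactamase agonist read. Those HEK293T cells had 16 h compound treatment at 37 C in 2% charcoal-stripped FBS medium.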

[3] = qHTS assay to identify small molecule antagonists of the TGF-beta/Smad signaling pathway - cell viability counter screen (AID 1346824); further: nearly all actives have a fitted effect of over 50% in size
Procedure, shortened: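 Cytotoxicity counter-screen run in the same wells as the beta-lactamase Smad reporter read: CellTiter-Glo luminescence after 30 min at room temperature. HEK 293T SBE-bla cells had 5 hr compound exposure at 37 C with TGF-beta1 (0.25 ng/mL stock).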

[4] = qHTS assay to identify small molecule agonists of the TGF-beta/Smad signaling pathway - cell viability counter screen (AID 1346829); further: top concentration of the series differs between compounds; nearly all actives have a fitted effect of over 45% in size
Procedure, shortened: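 Compound-treated SBE-bla HEK 293T cells (5 hr, 37 C) were assessed for viability with CellTiter-Glo in parallel with the reporter read.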

[5] = qHTS assay to identify small molecule agonists of the TGF-beta/Smad signaling pathway (AID 1346859; active means well fitted activation curve with a large enough effect in the signal ratio in the repeat runs, not every such curve was filed as active; the % refers to the signal ratio; further: series mostly up to about 77 µM)
Procedure, shortened: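 Fluorescence (ex 405 nm; em 460 and 530 nm) was read 2 h after LiveBLAzer FRET substrate at RT. The preceding compound treatment of overnight-plated SBE-bla HEK293T cells lasted 5 h at 37 C.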

[6] = biological target: Thyrotropin-releasing hormone receptor (Homo sapiens) (UniProt P34981); assay: qHTS assay to identify small molecule antagonists of the thyrotropin-releasing hormone receptor (TRHR) signaling pathway (AID 1346877; active means well fitted inhibition curve with a large enough effect in the repeat runs, not every such curve was filed as active; further: series mostly up to about 51 µM)
Chain of Thyrotropin-releasing hormone receptor (Homo sapiens) (P34981 whole entry, looked up): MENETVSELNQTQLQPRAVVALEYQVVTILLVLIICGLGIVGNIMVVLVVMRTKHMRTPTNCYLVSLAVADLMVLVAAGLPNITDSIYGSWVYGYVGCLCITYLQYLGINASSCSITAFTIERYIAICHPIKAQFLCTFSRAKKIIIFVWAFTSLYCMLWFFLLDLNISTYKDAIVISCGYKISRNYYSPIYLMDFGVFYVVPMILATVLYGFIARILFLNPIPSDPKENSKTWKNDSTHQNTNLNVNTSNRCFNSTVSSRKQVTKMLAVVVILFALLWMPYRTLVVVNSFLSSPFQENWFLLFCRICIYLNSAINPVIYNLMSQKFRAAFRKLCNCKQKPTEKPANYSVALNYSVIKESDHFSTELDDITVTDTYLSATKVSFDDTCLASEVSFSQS
Procedure, shortened: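 Intracellular calcium fluorescence, read kinetically every second over 3 min, reports TRH-evoked signalling in HEK293 cells carrying TRHR. Test compounds were added 5 min ahead of a 1 nM TRH challenge.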

[7] = biological target: Thyrotropin-releasing hormone receptor (Homo sapiens) (UniProt P34981); assay: qHTS assay to identify small molecule agonists of the thyrotropin-releasing hormone receptor (TRHR) signaling pathway (AID 1346891; calls by dose curve; further: series mostly up to about 58 µM)
Procedure, shortened: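 Agonist-mode intracellular calcium readout: kinetic fluorescence over 3 min at 1 s intervals after compound addition to TRHR-HEK293 cells (18 h seeded, 2 h dye-loaded at 37 C). Fifteen concentrations, triplicates.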

[8] = Human pregnane X receptor (PXR) small molecule agonists, qHTS cell viability counter screen (AID 1346977); further: nearly all actives have a fitted effect of over 50% in size
Procedure, shortened: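 Same-well viability read: CellTiter-Fluor added after 23 hr compound exposure, fluorescence measured 1 hr later. Cells were PXR-Luc HepG2 seeded at 2,000/well in 5% charcoal-stripped FBS medium, rested 5 hr before dosing at 37 C.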

[9] = Caspase-3/7 induction in HepG2 cells by small molecules, qHTS assay (AID 1346978); further: nearly all actives have a fitted effect of over 15% in size
Procedure, shortened: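 Caspase-3/7 induction was measured by Caspase-Glo 3/7 luminescence (30 min, room temperature) after a 17 hr compound exposure of wild-type HepG2 cells seeded at 2,000 per well and pre-incubated 5 hr.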

[10] = Caspase-3/7 induction in CHO-K1 cells by small molecules, qHTS cell viability counter screen (AID 1346979); further: nearly all actives have a fitted effect of over 35% in size; further: potency means the concentration at half of the fitted maximal effect
Procedure, shortened: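 Cytotoxicity counter screen: CellTiter-Fluor added to compound-treated wild-type CHO-K1 cells at 16 h (37C, 5% CO2), fluorescence measured 1 h later; same wells as caspase-3/7 measurement.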

[11] = Caspase-3/7 induction in CHO-K1 cells by small molecules, qHTS assay (AID 1346980); further: nearly all actives have a fitted effect of over 15% in size
Procedure, shortened: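 Luminescent Caspase-Glo 3/7 read (30min, room temperature) quantified apoptosis induction. Cells were wild-type CHO-K1, treated with compound for 17hr at 37 C and 5% CO2.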

[12] = Caspase-3/7 induction in HepG2 cells by small molecules, qHTS cell viability counter screen (AID 1346981); further: series mostly up to about 92 µM; nearly all actives have a fitted effect of over 30% in size
Procedure, shortened: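 HepG2, WT, 2,000 cells/well; 5 hr pre-incubation 37 C/5% CO2; compound pin-transferred from DMSO; 16 hr exposure; CellTiter-Fluor, 1 hr; fluorescence read.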

[13] = biological target: Nuclear receptor subfamily 1 group I member 2 (Homo sapiens) (UniProt O75469); assay: Human pregnane X receptor (PXR) small molecule agonists, qHTS assay (AID 1346982); further: nearly all actives have a fitted effect of over 35% in size; further: potency means the concentration at half of the fitted maximal effect
Chain of Nuclear receptor subfamily 1 group I member 2 (Homo sapiens) (O75469 whole entry, looked up): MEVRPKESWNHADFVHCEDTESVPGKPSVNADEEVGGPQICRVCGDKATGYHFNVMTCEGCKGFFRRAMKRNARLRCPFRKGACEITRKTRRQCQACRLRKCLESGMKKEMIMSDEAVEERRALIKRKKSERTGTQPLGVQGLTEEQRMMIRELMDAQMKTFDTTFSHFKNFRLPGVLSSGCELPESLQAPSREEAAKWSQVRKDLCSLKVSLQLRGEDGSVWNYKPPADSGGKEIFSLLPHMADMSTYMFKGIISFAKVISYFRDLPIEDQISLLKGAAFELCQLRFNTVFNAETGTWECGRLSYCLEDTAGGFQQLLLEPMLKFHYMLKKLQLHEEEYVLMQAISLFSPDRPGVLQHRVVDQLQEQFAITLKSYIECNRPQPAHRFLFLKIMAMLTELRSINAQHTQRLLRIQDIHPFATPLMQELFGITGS
Procedure, shortened: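 Luciferase signal from ONE-Glo (30 min, room temperature) measured activation of hPXR-driven CYP3A4 reporter expression in PXR-Luc HepG2 cells treated with compounds for 24 hr at 37 C.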

[14] = biological target: Cytochrome P450 2D6 (Homo sapiens) (UniProt P10635); assay: Cytochrome P450 Family 2 Subfamily D Member 6 (CYP2D6) small molecule antagonists: luciferase reporter qHTS assay (AID 1671196); further: nearly all actives have a fitted effect of over 50% in size; further: potency means the concentration at half of the fitted maximal effect; on activity change, negative = inhibition: series mostly up to about 120 µM
Chain of Cytochrome P450 2D6 (Homo sapiens) (P10635 whole entry, looked up): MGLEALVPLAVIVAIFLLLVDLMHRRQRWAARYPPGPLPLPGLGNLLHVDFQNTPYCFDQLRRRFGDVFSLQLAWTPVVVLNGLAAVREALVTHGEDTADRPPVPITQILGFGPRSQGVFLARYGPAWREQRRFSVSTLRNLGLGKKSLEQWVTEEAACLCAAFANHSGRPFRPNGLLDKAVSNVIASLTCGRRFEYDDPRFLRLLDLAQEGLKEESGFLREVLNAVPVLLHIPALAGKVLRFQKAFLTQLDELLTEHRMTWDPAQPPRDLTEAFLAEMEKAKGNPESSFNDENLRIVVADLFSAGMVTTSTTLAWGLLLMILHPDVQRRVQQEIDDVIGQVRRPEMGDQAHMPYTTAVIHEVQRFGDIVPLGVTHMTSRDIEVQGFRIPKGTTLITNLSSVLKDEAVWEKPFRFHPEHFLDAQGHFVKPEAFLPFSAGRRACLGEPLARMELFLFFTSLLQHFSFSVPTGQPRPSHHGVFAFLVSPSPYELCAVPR
Procedure, shortened: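 Read-out is luminescence from luciferin formed by CYP2D6 turnover of a proluciferin substrate, recorded as relative luminescence units. Reactions ran 1 h at room temperature after NADPH regeneration solution was added.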

[15] = biological target: Cytochrome P450 2C19 (Homo sapiens) (UniProt P33261); assay: Cytochrome P450 Family 2 Subfamily C Member 19 (CYP2C19) small molecule antagonists: luciferase reporter qHTS assay (AID 1671197); further: nearly all actives have a fitted effect of over 65% in size; further: potency means the concentration at half of the fitted maximal effect; on activity change, negative = inhibition: series mostly up to about 120 µM
Chain of Cytochrome P450 2C19 (Homo sapiens) (P33261 whole entry, looked up): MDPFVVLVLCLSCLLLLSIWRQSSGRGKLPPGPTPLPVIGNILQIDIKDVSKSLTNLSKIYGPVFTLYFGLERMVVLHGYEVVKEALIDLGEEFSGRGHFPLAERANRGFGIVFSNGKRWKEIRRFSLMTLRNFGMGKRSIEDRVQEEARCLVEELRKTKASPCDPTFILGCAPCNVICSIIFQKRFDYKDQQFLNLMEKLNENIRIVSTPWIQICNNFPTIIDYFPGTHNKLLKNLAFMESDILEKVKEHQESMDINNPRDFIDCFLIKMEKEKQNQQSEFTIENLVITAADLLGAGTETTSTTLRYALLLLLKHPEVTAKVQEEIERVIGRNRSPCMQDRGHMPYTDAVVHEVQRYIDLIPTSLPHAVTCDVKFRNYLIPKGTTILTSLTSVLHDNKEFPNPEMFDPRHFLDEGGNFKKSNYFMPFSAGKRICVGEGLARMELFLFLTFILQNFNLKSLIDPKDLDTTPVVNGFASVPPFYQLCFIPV
Procedure, shortened: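 P450-Glo CYP2C19 screening system; proluciferin substrate; DMSO compound stocks; 10 min RT preincubation; NADPH regeneration, 1 h at 37C; luciferin detection reagent, 20 min RT; luminescence as RLU.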

[16] = biological target: Cytochrome P450 2C9 (Homo sapiens) (UniProt P11712); assay: Cytochrome P450 Family 2 Subfamily C Member 9 (CYP2C9) small molecule antagonists: luciferase reporter qHTS assay (AID 1671198); further: nearly all actives have a fitted effect of over 50% in size; further: potency means the concentration at half of the fitted maximal effect; on activity change, negative = inhibition: series mostly up to about 120 µM
Chain of Cytochrome P450 2C9 (Homo sapiens) (P11712 whole entry, looked up): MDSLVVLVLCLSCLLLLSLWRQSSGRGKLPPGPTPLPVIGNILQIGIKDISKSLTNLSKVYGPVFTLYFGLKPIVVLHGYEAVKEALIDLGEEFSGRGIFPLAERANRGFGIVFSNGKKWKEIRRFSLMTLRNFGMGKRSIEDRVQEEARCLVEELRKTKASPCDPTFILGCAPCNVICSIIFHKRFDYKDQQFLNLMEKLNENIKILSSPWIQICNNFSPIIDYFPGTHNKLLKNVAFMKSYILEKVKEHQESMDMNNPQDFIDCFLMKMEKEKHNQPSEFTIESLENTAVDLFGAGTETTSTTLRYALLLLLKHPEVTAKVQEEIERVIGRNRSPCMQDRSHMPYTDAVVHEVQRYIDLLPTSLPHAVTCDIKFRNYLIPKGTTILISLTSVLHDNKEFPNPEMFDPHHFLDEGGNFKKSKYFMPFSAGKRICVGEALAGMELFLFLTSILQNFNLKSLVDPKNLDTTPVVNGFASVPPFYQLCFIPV
Procedure, shortened: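 Enzyme-substrate mix preincubated with compound 10 min at room temperature; reaction started with NADPH regeneration solution, 1 h 37C. Luminescent luciferin product read after 20 min detection reagent.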

[17] = qHTS assay to identify small molecule antagonists of the progesterone receptor (PR) signaling pathway - cell viability counter screen (AID 1346798); further: nearly all actives have a fitted effect of over 50% in size; further: potency means the concentration at half of the fitted maximal effect; on activity change, negative = cytotoxicity: series mostly up to about 92 µM
Procedure, shortened: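 Cytotoxicity read as CellTiter-Glo luminescence (30 min, room temperature) in the same wells as the beta-lactamase readout. HEK293T PR-UAS-bla cells in charcoal-stripped 2% FBS received compound and R5020, then 16 h at 37C, 5% CO2.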
On the % scale 0 is the no-effect control and ±100 the full control effect.

CCCCCCCCCCCCCCCCCO
inactive: activity change, negative = inhibition [1] 1.26% [at 18.9 µM] | activity change, negative = cytotoxicity [2] -18.8% [at 19 µM] | viability change, negative = cytotoxic [3] -8.2% [at 15.8 µM] | activity change, negative = cytotoxicity [4] -0.289% [at 15.8 µM] | activation [5] -0.867% [at 15.8 µM] | activity, negative = inhibition [6] 0.827% [at 10.5 µM] | activation [7] 0.0338% [at 11.8 µM] | activity change, negative = cytotoxicity [8] 3.58% [at 19 µM] | caspase activation [9] 0.39% [at 19 µM] | activity change, negative = cytotoxicity [10] 11.2% [at 19 µM] | caspase-3/7 activation [11] 1.08% [at 19 µM] | activity change, negative = cytotoxicity [12] 9.49% [at 19 µM] | activation [13] 4.62% [at 19 µM] | activity change, negative = inhibition [14] -4.81% [at 23.6 µM] | activity change, negative = inhibition [15] -5.64% [at 23.6 µM] | activity change, negative = inhibition [16] -2.94% [at 23.6 µM]

O=C(Oc1ccccc1)c1cccc(C(=O)Oc2ccccc2)c1
inactive: Potency [4] | Potency [6] | Potency [7] | Potency [8] | Potency [9] | Potency [11]
active: Potency [1] 25.7 µM | Potency [17] 64.4 µM | Potency [10] 51.2 µM | Potency [13] 0.456 µM | Potency [14] 28.9 µM | Potency [15] 2.98 µM | Potency [16] 7.48 µM

OCCCCl
inactive: Potency [1] | Potency [17] | Potency [3] | Potency [4] | Potency [5] | Potency [6] | Potency [7] | Potency [8] | Potency [9] | Potency [10] | Potency [11] | Potency [12] | Potency [13] | Potency [14] | Potency [15] | Potency [16]

Cc1cccc(Br)c1
inactive: Potency [3] | Potency [4] | Potency [9] | Potency [10] | Potency [11] | Potency [12] | Potency [14]
active: Potency [1] 10.9 µM | Potency [17] 54.8 µM | Potency [15] 35.8 µM | Potency [16] 40.1 µM
